Reference: the supplement of paper PMC10338343
± gives the standard deviation.

Key:
[1] = system: MILI (PIWIL2) piRISC loaded with piRNA #1 (26 nt); experiment: pre-steady-state target cleavage rate (min^-1); guide: piRNA #1 5'p-UGAGGUAGUAGGUUGUAUAGUAUCCA; higher = faster piRNA-guided slicing of the target; conditions: auxiliary factor: 500 nM mouse GTSF1;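 note: 1 nM active piRISC with 0.1 nM target library at 33 °C single turnover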
Method in brief: (§1)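 The pre-steady-state cleavage rate was calculated from a burst-and-steady-state fit. Data came from Cleave-'n-Seq, in which […] transcribed, DNA-blocked target RNA library was mixed with 1 nM active affinity-purified piRISC carrying one synthetic guide, with or without 500 nM GTSF1 partner protein, in HEPES–potassium acetate buffer at 33 °C for 0–8 or 0–960 min. Uncleaved targets were sequenced and normalised to depth and to weakly complementary targets, three trials were pooled, and k3 was capped at 0.0001 min^-1.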

[2] = system: EfPiwi piRISC loaded with piRNA #1 (26 nt); experiment: pre-steady-state target cleavage rate (min^-1); auxiliary factor: 500 nM Ephydatia muelleri Gtsf1; guide: piRNA #1 5'p-UGAGGUAGUAGGUUGUAUAGUAUCCA; MIWI and MILI are mouse PIWI proteins and EfPiwi is from a freshwater sponge; tags in brackets are library labels; higher = faster piRNA-guided slicing of the target
Method in brief: as §1

Sequence | pre-steady-state target cleavage rate [1] | pre-steady-state target cleavage rate [2]
GGAGAGGAUACAAUACAACCUAGUACCUCA | 0.0411 ± 0.0087 | 0.00263 ± 0.0018
GGAGACCUAUGAAUACAACCUACAUACCUCA | 0.00848 ± 0.0021 | < 0.0001
GGAGACCAAACUAUACAACCUACUUCCUCA | 0.0841 ± 0.035 | 0.00317 ± 0.0029
GGAGACCUAUCUAUACAACCUAGUACCUCA | 0.0209 ± 0.0054 | 0.00361 ± 0.0027
GGAGACGAUACUAUACAACGUACUACCUGA | 0.0157 ± 0.0045 | 0.0041 ± 0.0012
GGAGACGAUACUAUACUACCUACUACCACA | 0.209 ± 0.016 | 0.00202 ± 0.0018
GGAGACGAUACUAUUACAACCUACUACCUCA | 0.172 ± 0.011 | 0.0508 ± 0.019
GGAGAGGUUACUAUACAACCUACUACCUGA | 0.0157 ± 0.0052 | 0.00474 ± 0.0019
GGAGACGAUACUACUACAACCUACUACCUCA | 0.193 ± 0.015 | 0.0327 ± 0.012
GGAGUGGUACUAUACAACCUACUACCUCA | 0.148 ± 0.0098 | 0.00812 ± 0.0044
GGAGUGGAUACUAUAACAACCUACUACCUCA | 0.171 ± 0.0095 | 0.0556 ± 0.021
GGAGACCUUACUAUACUACCUACUACCUCA | 0.159 ± 0.014 | 0.00739 ± 0.0039
GGAGACCUAUGUAUUACAACCUACUACCUCA | 0.0187 ± 0.0046 | 0.0036 ± 0.0033
GGAGACCAUACUAUACAACCUACUACCACA | 0.231 ± 0.029 | 0.00574 ± 0.002
GGAGACCUUACUAUACAAGCUACUACCACA | 0.266 ± 0.023 | 0.00275 ± 0.0027
GGAGACGAUACUUUACAACCUAGUACCUCA | 0.0601 ± 0.017 | 0.00252 ± 0.0017
GGAGUGGAUACUAUACAACGUACUACCACA | 0.0255 ± 0.0047 | 0.00371 ± 0.00099
GGAGAGGAUACUAGACAACCUACUACCUCA | 0.118 ± 0.01 | 0.0121 ± 0.0055
GGAGACGAAACUUUACAACCUACUACCUCA | 0.213 ± 0.03 | 0.0147 ± 0.0064
GGAGACGAUAGUAUACAACCUACUACCUGA | 0.113 ± 0.017 | 0.0032 ± 0.0023

Sequence | pre-steady-state target cleavage rate [1] | pre-steady-state target cleavage rate [2]
GGAGUGCUUACUAUACAACCUACUACCUCA | 0.162 ± 0.0091 | 0.0694 ± 0.025
GGAGACCUUACUAUACACCCUACUACCUCA | 0.058 ± 0.0099 | 0.00862 ± 0.0036
GGAGAGGAUACUAUACUUCCUACUACCUCA | 0.19 ± 0.015 | 0.00555 ± 0.0051
GGAGAGGAUUCUAUACAACGUACUACCUCA | 0.028 ± 0.0028 | 0.00249 ± 0.0021
GGAGACCUAUCUAUACAACCUACUACCUCG [g2:g20:cont:t1G] | 0.11 ± 0.012 | 0.061 ± 0.024
GGAGACGAUACUAUACAACCUUCAACCUCA | 0.00736 ± 0.0019 | 0.00247 ± 0.0013
GGAGUGGAUACUAUACAACCUACUACCAUCA | 0.0921 ± 0.013 | 0.00588 ± 0.0026
GGAGACCAUACUUUACAACCUACUACCUCA | 0.168 ± 0.014 | 0.017 ± 0.0071
GGAGACGAUUCUAUACAACCUACAACCUCA | 0.164 ± 0.013 | 0.00277 ± 0.0012
GGAGACCAUACUAUACAACCUACUACCUACA | 0.16 ± 0.018 | 0.00527 ± 0.0031
GGAGACCUUACUAUACAACCUACUACCGUCA | 0.132 ± 0.02 | 0.0112 ± 0.0047
GGAGACCUAACUAUACAACCUGCUACCUCA | 0.0157 ± 0.0084 | 0.0127 ± 0.005
GGAGACCAUACUGUACAACCUACUACCUCA | 0.079 ± 0.012 | 0.0144 ± 0.0056
GGAGUGGUUACUAAACAACCUACUACCUCA | 0.161 ± 0.0092 | 0.00439 ± 0.0033
GGAGUGGAUACAAUACUACCUACUACCUCA | 0.16 ± 0.013 | 0.00316 ± 0.0019
GGAGACGAUACUAUACAACCUACUACCUCC [g2:g24:cont:t1C] | 0.182 ± 0.014 | 0.0508 ± 0.017
GGAGACCUUAUCUAUACAACCUACUACCUCA | 0.115 ± 0.014 | 0.0368 ± 0.017
GGAGACCUAUGAGUACAACCUACUACCUCA | 0.00674 ± 0.0022 | 0.00713 ± 0.004
GGAGACCUAACUAUACAACGUACUACGUCA | 0.00454 ± 0.0043 | 0.00291 ± 0.0026
GGAGUGGAUAGUAUACAACCUACUACCUGA | 0.0603 ± 0.014 | 0.00315 ± 0.0017
